Data: PubChem BioAssay (NCI)
The panel holds about 83,000 compounds, 20% with a hit somewhere; the sample as a whole holds those more often.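 Note: values are percent growth. 100 is the growth of untreated cells, values between 100 and 0 indicate rising inhibition; between -100 and 0 indicates cell death.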 Values without a mark were called inactive. Calls of active or inactive are those of the source.

test system: NCI-H460 lung; experiment: NCI-60 one-dose screen, 48 h (100 = growth as untreated, 0 = no growth, -100 = all killed); conditions: 10 µM unless noted
Experimental: Growth inhibition of the NCI-H460 human Non-Small Cell Lung tumor cell line is measured as a screen for anti-cancer activity. Cells are grown in 96 well plates and exposed to the test compound for 48 hours. Compounds are tested at a single concentration, which is 10^-5 M for most compounds. The reported endpoint is percent growth (GI% or GIPRCNT), where numbers from 0 - 100% represent growth inhibition, and numbers from -100% - 0 represent cell death. For example, a value of 40 represents 60% growth inhibition. A value of 0 means no net growth occurred over the course of the experiment. A value of -40 indicates 40% of cells at the beginning of the experiment died by the end of the experiment. A value of -100 means all cells are dead at the end of the experiment.
NCI-60 Human Tumor Cell Lines Screen was performed using the standard one-dose NCI protocol, which is described in more detail at https://dtp.cancer.gov/discovery_development/nci-60/default.htm.
Compounds with GIPRCNT values below 10 were considered active. Activity score was based on GIPRCNT using the following formula: […]
Score is 0 for GIPRCNT values of 100 or above, 50 for GIPRCNT values of 0, and 100 for GIPRCNT values of -100.

Compound | growth
Cc1ccc(C2CC(c3cccc(Nc4ccncc4)c3)=NN2c2ccccc2)cc1 (stereo not given) | -77.8% (active)
CCOc1ccc(/C=N/Nc2cc(C)nc3ccc(Cl)cc23)cc1 | 3.37% (active)
CN(C)C(=O)c1cc2cnc(Nc3ccc(-c4csc5c(=O)cc(N6CCOCC6)oc45)cc3)nc2n1C1CCCC1 | -26.4% (active)
CN(C)C(C(N)=O)c1ccc(Cl)cc1 (stereo not given) | 109%
CC[C@H](C)[C@@H]1NC(=O)[C@H](Cc2ccc(O)cc2)N(C)C(=O)[C@H](Cc2ccccc2)NC(=O)CN(C)C(=O)[C@@H]2CCCN2C(=O)[C@@H](Cc2ccccc2)N(C)C(=O)[C@H](CC(C)C)NC1=O | -26.5% (active)
COc1cc(NCCN(CC(C)C)C2CCCC2)c2ncccc2c1 | 95.7%
COc1ccc(C2CC(c3cccc(Nc4ccncc4)c3)=NN2c2ccc(Cl)cc2)cc1 (stereo not given) | -85.9% (active)
O=C(/C=C/c1ccc[nH]1)c1ccc(-n2ccc(C(F)(F)F)n2)cc1 | 99.1%
COc1ccccc1/C=N/NC1=NC2C(N1)N(C)C(=O)N2C (stereo not given) | 102%
COc1cc2c(cc1[N+](=O)[O-])-c1ccc([N+](=O)[O-])cc1/C2=N\O | 84%
O=C(Nc1cccc(Cl)c1)Oc1c(Br)c(Br)c(Br)c(Br)c1Br | 99.7%
O=C1c2ccccc2-c2c1c1c(NCCCO)nc3ccccc3c1n2Cc1ccccc1 | -29% (active)
COc1ccc(/C=C/c2n[nH]c3ccc(N4CCOC4=O)cc23)cc1 | 1.61% (active)
COc1ccc(-c2nc(SCC(C)C)nc(N/N=C(/C)c3ccc(OC)c(OC)c3)c2C#N)cc1 | 65.9%
O=C(OCc1nc2nc(Cl)nc(N3CCOCC3)c2[nH]1)n1ccnc1 | 3.6% (active)
COc1ccc(-c2nn(Cc3ccccc3)c3c2-c2oncc2CC3)cc1OC | 95.6%
COc1ccncc1C#Cc1cncc(C(=O)Nc2ccc(CN3CCN(C)CC3)c(C(F)(F)F)c2)c1 | 8.17% (active)
C#CCNC(=O)[C@H](Cc1ccccc1)NC(=O)[C@]12CC[C@@H](C(=C)C)[C@@H]1[C@H]1CC[C@@H]3[C@@]4(C)Cc5c([nH]c6ccccc56)C(C)(C)[C@@H]4CC[C@@]3(C)[C@]1(C)CC2 | 104%
O=C1NC(=S)NC(=O)C1=Cc1cccc(C=C2C(=O)NC(=S)NC2=O)c1 | 104%
CC(=O)[C@@H]1CC[C@]2(C(N)=O)CC[C@]3(C)[C@H](CC[C@@H]4[C@@]5(C)CCC(=O)C(C)(C)[C@@H]5CC[C@]43C)[C@@H]12 | 101%

Compound | growth
COc1cccc(CNCCN2C(=O)c3ccc4c5c(ccc(c35)C2=O)C(=O)N(CCNCc2cccc(OC)c2)C4=O)c1 | 46.8%
CCCOc1nc(SCCC)nc2c1cnn2-c1ccccc1 | 101%
ClCC1(Cn2cnc3c(Cl)nc(Cl)nc32)COC1 | 86.5%
O=c1[nH]c(=O)[nH]c(=S)[nH]1 | 105%
CC(C)CCSc1nc(NNC(N)=O)c(C#N)c(-c2ccccc2)n1 | 112%
Clc1ccc(N2N=C(c3cccc(Nc4ccncc4)c3)CC2c2ccc3c(c2)OCO3)cc1 (stereo not given) | -65.4% (active)
CC(N)C(=O)NNc1n[nH]c(=S)n1N (stereo not given) | 103%
Clc1cc(Cl)cc(N2N=C(c3cccc(Nc4ccncc4)c3)CC2c2ccc3c(c2)OCO3)c1 (stereo not given) | -90.2% (active)
CN1CCN(C(=O)[C@]2(C)CC[C@]3(C)CC[C@]4(C)C(=CC(=O)[C@@H]5[C@@]6(C)CCC(=O)NC(C)(C)[C@@H]6CC[C@]54C)[C@@H]3C2)CC1 | 102%
C#CC(=O)Nc1cccc(Nc2nc3c(c(NCc4ccccc4)n2)CCCC3)c1 | -57.8% (active)
CCOc1cc(CNc2ccc(N3CCOCC3)c(C(=O)O)c2)ccc1OC | 102%
O=C(Nc1ccc(Nc2ncccn2)cc1)NC1C=c2ccccc2=CC1 (stereo not given) | 104%
FC(F)(F)Oc1cccc(-c2cc(NCCCCCCNc3cc(-c4cccc(OC(F)(F)F)c4)nc4ccc(N5CCCC5)cc34)c3cc(N4CCCC4)ccc3n2)c1 | -52.1% (active)
CC(C)Sc1nc(NN)c(C#N)c(-c2ccccc2)n1 | 98.6%
COc1cc2oc(-c3cccc(C(=O)Nc4ccc(Cl)cc4)c3)cc(=O)c2c(OC)c1OC | 20.1%
O=C(Nc1ccccc1)Oc1ccccc1-c1ccccc1 | 99.7%
COc1ccc(NC(=O)c2sc3nc(C)c(C(O)c4ccc(OC)cc4)cc3c2N)cc1 (stereo not given) | 9.03% (active)
Cc1[nH]c(C(=O)Nc2ccccc2OCc2cccc(C(=O)NCCN)c2)c(Cl)c1Cl | 51.8%
Cc1ccc(C(=O)Nc2ccccc2C(=O)N/N=C(\c2ccccc2)c2ccccn2)cc1 | 5.43% (active)
Clc1ccc(C2CC(c3cccc(Nc4ccncc4)c3)=NN2c2cc(Cl)cc(Cl)c2)cc1 (stereo not given) | -68% (active)
